Data on 40 molecules can be found in PubChem BioAssay (Tox21).

The structures appear in SMILES notation. Results filed as inconclusive are left out. Where a call stands in place of a potency, no number is given. Activity calls are given as the source filed them. Calls come from the whole dose curve.

The nature of one test: p53 small molecule agonists, cell-based qHTS assay with human liver microsomes (AID 1963577).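 Note: p53 response element beta-lactamase reporter cells with liver microsomes plus NADPH.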 The settings on record: HCT-116 p53RE-bla with human liver microsomes, ratio, 16 h; series mostly up to 66 µM; activation: at the top concentration. In a few lines: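 Steps: plate p53RE-bla cells, incubate 5 h at 37 C; add compound in DMSO; add microsomes (0.5 mg/mL final) and NADPH (0.5 mg/mL final); incubate 16 h at 37 C; add LiveBLAzer, 2 h RT; read fluorescence.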
In general terms: Quantitative high-throughput screening tests each substance at several concentrations.
As for `O=C1O[C@H]([C@H](O)CO)C(O)=C1O`, the Potency result is “inactive”.

Regarding `COC(=O)c1ccc(O)cc1`, the Potency entry is “inactive”.

`S=c1nc[nH]c2nc[nH]c12`: the Potency result is “inactive”.

With `C[C@]12CCC(=O)C=C1CC[C@@H]1[C@@H]2C(=O)C[C@@]2(C)[C@H]1CC[C@]2(O)C(=O)CO`, the Potency entry was “inactive”.

For `C/C=C/C(=O)N(CC)c1ccccc1C`, the Potency entry was “inactive”.

On to `O=c1c(-c2ccc(O)cc2)coc2cc(O)cc(O)c12`, for which the Potency result is “inactive”.

Regarding `CN(N=O)C(=O)N[C@@H]1[C@@H](O)[C@H](O)[C@@H](CO)O[C@@H]1O`, the Potency result is “inactive”.

As to `CCCCC1C(=O)N(c2ccccc2)N(c2ccccc2)C1=O`, the Potency result is “inactive”.

On to `CC12CCC(CC1)C(C)(C)O2`, for which the Potency entry is “inactive”.

On to `OC[C@@H](O)[C@@H](O)[C@H](O)[C@H](O)CO`, for which the Potency entry is “inactive”.

Take `CCCN(CCC)S(=O)(=O)c1ccc(C(=O)O)cc1`: the Potency entry is “inactive”.

Turning to `Cc1ncc([N+](=O)[O-])n1CCO`, the Potency result was “inactive”.

In the case of `CCCCOC(=O)c1ccc(N)cc1`, the Potency entry was “inactive”.

As to `C#C[C@]1(O)CC[C@H]2[C@@H]3CCC4=CC(=O)CC[C@@H]4[C@H]3CC[C@@]21CC`, the Potency entry was “inactive”.

Take `c1ccc2c(c1)c1cccc3ccc4cccc2c4c31`: the “activation” value is 1.91% (inactive).

Take `CC1(C)O[C@@H]2C[C@H]3[C@@H]4C[C@H](F)C5=CC(=O)CC[C@]5(C)[C@H]4[C@@H](O)C[C@]3(C)[C@]2(C(=O)CO)O1`: the Potency result is “inactive”.

For the molecule `CC(C)=CCC/C(C)=C/CO`, the Potency entry was “inactive”.

As for `CN1C(C(=O)Nc2ccccn2)=C(O)c2ccccc2S1(=O)=O`, the Potency entry is “inactive”.

For `Cc1noc(NS(=O)(=O)c2ccc(N)cc2)c1C`, the Potency entry was “inactive”.

For `Cc1cc(=O)n(-c2ccccc2)n1C`, the Potency entry was “inactive”.

For the molecule `CC(C)(Oc1ccc(C2CC2(Cl)Cl)cc1)C(=O)O` (stereo not given), the Potency entry is “inactive”.

In the case of `OC[C@@H](O)[C@@H](O)[C@H](O)[C@@H](O)CO`, the Potency result is “inactive”.

Turning to `OC(Cn1cncn1)(Cn1cncn1)c1ccc(F)cc1F`, the Potency entry was “inactive”.

As for `OCCO`, the Potency result was “inactive”.

For the molecule `NS(=O)(=O)c1cc2c(cc1Cl)NCNS2(=O)=O`, the Potency result is “inactive”.

Consider `O=C(O)Cc1ccccc1Nc1c(Cl)cccc1Cl`, for which the Potency entry is “inactive”.

As to `CC(C)(C#N)c1cc(Cn2cncn2)cc(C(C)(C)C#N)c1`, the Potency entry is “inactive”.

Take `C[C@]12CC[C@@H]3c4ccc(O)cc4CC[C@H]3[C@@H]1C[C@@H](O)[C@@H]2O`: the Potency result is “inactive”.

With `CC[C@H](C)C(=O)O[C@H]1C[C@@H](C)C=C2C=C[C@H](C)[C@H](CC[C@@H]3C[C@@H](O)CC(=O)O3)[C@H]21`, the Potency entry was “inactive”.

On to `Cc1nnc(NS(=O)(=O)c2ccc(N)cc2)s1`, for which the Potency result was “inactive”.

On to `NC(=O)c1ccccc1O`, for which the Potency result was “inactive”.

Take `CC(C)Cc1ccc(C(C)C(=O)O)cc1` (stereo not given): the Potency entry is “inactive”.

Take `CC(C)(Oc1ccc(Cl)cc1)C(=O)O`: the Potency result is “inactive”.

As to `COc1ccccc1OCC(O)CO` (stereo not given), the Potency entry was “inactive”.

As for `NC(=O)c1cccnc1`, the Potency result is “inactive”.

Consider `CC(=O)[C@@]1(O)CC[C@H]2[C@@H]3C[C@H](C)C4=CC(=O)C=C[C@]4(C)[C@@]3(F)[C@@H](O)C[C@@]21C`, for which the Potency result was “inactive”.

On to `CC(=O)Nc1nnc(S(N)(=O)=O)s1`, for which the Potency entry is “inactive”.

For `NNCCc1ccccc1`, the Potency entry was “inactive”.

Consider `CCOC(N)=O`, for which the Potency entry is “inactive”.

Regarding `CCCCCCc1ccc(O)cc1O`, the Potency result is “inactive”.

A short description of another test: p53 small molecule agonists, cell-based qHTS assay with rat liver microsomes (AID 1963578). Note: potency is the fitted concentration of half-maximal effect. The conditions noted are these: HCT-116 p53RE-bla, beta-lactamase ratio, 16 h; series mostly up to 66 µM; activation: at the top concentration. In short, it runs like this: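 Metabolic activation is supplied by rat liver microsomes with NADPH (each 0.5 mg/mL final). p53RE-bla cells incubate with compound 16 h at 37 C; reporter activity is measured by LiveBLAzer fluorescence.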
Take `O=C1O[C@H]([C@H](O)CO)C(O)=C1O`: the “activation” value is 0.799% (inactive).

Turning to `COC(=O)c1ccc(O)cc1`, the Potency entry was “inactive”.

In the case of `S=c1nc[nH]c2nc[nH]c12`, the Potency result was “inactive”.

Regarding `C[C@]12CCC(=O)C=C1CC[C@@H]1[C@@H]2C(=O)C[C@@]2(C)[C@H]1CC[C@]2(O)C(=O)CO`, the Potency entry is “inactive”.

For `C/C=C/C(=O)N(CC)c1ccccc1C`, the Potency entry is “inactive”.

Regarding `O=c1c(-c2ccc(O)cc2)coc2cc(O)cc(O)c12`, the Potency result was “inactive”.

In the case of `CN(N=O)C(=O)N[C@@H]1[C@@H](O)[C@H](O)[C@@H](CO)O[C@@H]1O`, the Potency result is “inactive”.

Take `CCCCC1C(=O)N(c2ccccc2)N(c2ccccc2)C1=O`: the Potency entry is “inactive”.

As for `CC12CCC(CC1)C(C)(C)O2`, the Potency entry is “inactive”.

For `OC[C@@H](O)[C@@H](O)[C@H](O)[C@H](O)CO`, the Potency result is “inactive”.

Regarding `CCCN(CCC)S(=O)(=O)c1ccc(C(=O)O)cc1`, the Potency result is “inactive”.

On to `Cc1ncc([N+](=O)[O-])n1CCO`, for which the Potency result was “inactive”.

In the case of `CCCCOC(=O)c1ccc(N)cc1`, the Potency entry is “inactive”.

Consider `C#C[C@]1(O)CC[C@H]2[C@@H]3CCC4=CC(=O)CC[C@@H]4[C@H]3CC[C@@]21CC`, for which the Potency entry was “inactive”.

Regarding `c1ccc2c(c1)c1cccc3ccc4cccc2c4c31`, the Potency was 32.2 µM (active).

With `CC1(C)O[C@@H]2C[C@H]3[C@@H]4C[C@H](F)C5=CC(=O)CC[C@]5(C)[C@H]4[C@@H](O)C[C@]3(C)[C@]2(C(=O)CO)O1`, the Potency entry was “inactive”.

Consider `CC(C)=CCC/C(C)=C/CO`, for which the Potency result is “inactive”.

Consider `CN1C(C(=O)Nc2ccccn2)=C(O)c2ccccc2S1(=O)=O`, for which the Potency entry was “inactive”.

Consider `Cc1noc(NS(=O)(=O)c2ccc(N)cc2)c1C`, for which the Potency result is “inactive”.

With `Cc1cc(=O)n(-c2ccccc2)n1C`, the Potency entry is “inactive”.

For `CC(C)(Oc1ccc(C2CC2(Cl)Cl)cc1)C(=O)O` (stereo not given), the Potency result was “inactive”.

For the molecule `OC[C@@H](O)[C@@H](O)[C@H](O)[C@@H](O)CO`, the Potency result was “inactive”.

With `OC(Cn1cncn1)(Cn1cncn1)c1ccc(F)cc1F`, the Potency entry is “inactive”.

In the case of `OCCO`, the Potency result is “inactive”.

Take `NS(=O)(=O)c1cc2c(cc1Cl)NCNS2(=O)=O`: the Potency result was “inactive”.

As for `O=C(O)Cc1ccccc1Nc1c(Cl)cccc1Cl`, the Potency result is “inactive”.

As for `CC(C)(C#N)c1cc(Cn2cncn2)cc(C(C)(C)C#N)c1`, the Potency result is “inactive”.

For `C[C@]12CC[C@@H]3c4ccc(O)cc4CC[C@H]3[C@@H]1C[C@@H](O)[C@@H]2O`, the Potency result is “inactive”.

Regarding `CC[C@H](C)C(=O)O[C@H]1C[C@@H](C)C=C2C=C[C@H](C)[C@H](CC[C@@H]3C[C@@H](O)CC(=O)O3)[C@H]21`, the Potency entry is “inactive”.

For `Cc1nnc(NS(=O)(=O)c2ccc(N)cc2)s1`, the Potency result is “inactive”.

Take `NC(=O)c1ccccc1O`: the Potency entry was “inactive”.

Regarding `CC(C)Cc1ccc(C(C)C(=O)O)cc1` (stereo not given), the Potency entry was “inactive”.

As for `CC(C)(Oc1ccc(Cl)cc1)C(=O)O`, the Potency entry is “inactive”.

`COc1ccccc1OCC(O)CO` (stereo not given): the Potency entry is “inactive”.

For `NC(=O)c1cccnc1`, the Potency entry is “inactive”.

Turning to `CC(=O)[C@@]1(O)CC[C@H]2[C@@H]3C[C@H](C)C4=CC(=O)C=C[C@]4(C)[C@@]3(F)[C@@H](O)C[C@@]21C`, the Potency result was “inactive”.

Consider `CC(=O)Nc1nnc(S(N)(=O)=O)s1`, for which the Potency entry was “inactive”.

`NNCCc1ccccc1`: the Potency entry is “inactive”.

For `CCOC(N)=O`, the Potency entry is “inactive”.

`CCCCCCc1ccc(O)cc1O`: the Potency entry is “inactive”.
